Results: PubChem BioAssay (Tox21)
Several values for one entry are separate records, joined by “and”; a condition that tells them apart may be missing. Identical values can stand only once. Records with an inconclusive call do not appear. Some structures have more than one record in an assay (separate samples or runs), and their calls can disagree. Activity calls are given as the source filed them. The call rests on the fitted dose curve.

The compounds below were run against Acetylcholinesterase (Homo sapiens) (UniProt P22303) (assay: Acetylcholinesterase (AChE) small molecule antagonists: colormetric cell-based qHTS assay (AID 1347395; further: nearly all actives have a fitted effect of over 30% in size)). Conditions: SH-SY5Y cells AChE activity, colorimetric (Ellman); series mostly up to 115 µM; activity, negative = inhibition: at the top concentration.
Acetylcholinesterase (Homo sapiens), sequence (P22303 whole entry, looked up): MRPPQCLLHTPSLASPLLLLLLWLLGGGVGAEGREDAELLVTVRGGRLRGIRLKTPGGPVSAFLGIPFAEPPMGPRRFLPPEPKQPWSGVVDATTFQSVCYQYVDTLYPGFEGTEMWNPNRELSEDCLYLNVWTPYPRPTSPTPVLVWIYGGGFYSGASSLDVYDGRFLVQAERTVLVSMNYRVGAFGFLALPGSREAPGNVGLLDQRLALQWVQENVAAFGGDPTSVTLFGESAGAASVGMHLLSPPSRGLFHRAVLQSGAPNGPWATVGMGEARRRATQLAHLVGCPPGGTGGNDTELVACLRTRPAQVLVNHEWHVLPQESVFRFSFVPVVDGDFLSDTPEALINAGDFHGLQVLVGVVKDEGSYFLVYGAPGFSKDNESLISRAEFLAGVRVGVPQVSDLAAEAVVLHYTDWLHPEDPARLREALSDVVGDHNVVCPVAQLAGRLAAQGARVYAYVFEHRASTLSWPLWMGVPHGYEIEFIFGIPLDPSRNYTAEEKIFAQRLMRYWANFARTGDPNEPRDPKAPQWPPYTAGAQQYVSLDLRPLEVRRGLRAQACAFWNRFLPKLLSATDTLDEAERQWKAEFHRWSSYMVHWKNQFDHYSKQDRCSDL
How it was run: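 AChE inhibition read colorimetrically via DTNB–thiocholine in SH-SY5Y cells. Compound 30 min, substrate 90 min, both 37 C.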
On the % scale 0 is the no-effect control and ±100 the full control effect; potency means the concentration at half of the fitted maximal effect.

For `C=CC(=O)CCCCC`, which “activity, negative = inhibition” value is on record?
Its value is -0.303% (inactive).

With `COc1cc(OC)nc(O[C@H](C(=O)O)C(OC)(c2ccccc2)c2ccccc2)n1` as the compound, how does the “activity, negative = inhibition” value read?
Its value is -10.7% [at 52.9 µM] (inactive).

With `CNC(=O)[C@H]1O[C@@H](n2cnc3c(NCc4cc(Cl)ccc4OCc4cc(C)no4)ncnc32)[C@H](O)[C@@H]1N` as the compound, how does the “activity, negative = inhibition” value read?
The value was 0.639% (inactive).

With `OCc1cccnc1` as the compound, how does the Potency read?
The Potency was “inactive”.

`Cc1cnc(C(=O)NCCc2ccc(S(=O)(=O)NC(=O)NC3CCCCC3)cc2)cn1` was tested. Which Potency did it give?
The Potency was “inactive”.

How did the Potency turn out when `CC(C)(C)[C@@H](O)[C@@H](Cc1ccc(Cl)cc1)n1cncn1` was run?
Its Potency is “inactive and 71 µM (active)”.

For `CCCCC/C(=C\c1ccccc1)CO`, which “activity, negative = inhibition” value is on record?
The value was 1.65% (inactive).

How did the Potency turn out when `OC[C@H]1O[C@@](CO)(O[C@H]2O[C@H](CO)[C@@H](O)[C@H](O)[C@H]2O)[C@@H](O)[C@@H]1O` was run?
The Potency was “inactive”.

For `CC(C(=O)O)c1cccc(C(=O)c2ccccc2)c1` (stereo not given), which Potency is on record?
Its Potency is “inactive”.

`CCCC(=O)Nc1ccc(OCC(O)CNC(C)C)c(C(C)=O)c1` (stereo not given) was tested. Which “activity, negative = inhibition” value did it give?
Its value is -2.03% [at 52.9 µM] (inactive).

How did the “activity, negative = inhibition” value turn out when `CC1=C(C(=O)O)N2C(=O)[C@@H](NC(=O)[C@H](N)c3ccccc3)[C@H]2SC1` was run?
The value was -1.85% [at 52.9 µM] (inactive).

How did the “activity, negative = inhibition” value turn out when `CC(C)NC[C@@H](O)COc1ccc(CC(N)=O)cc1` was run?
Its value is -1.94% [at 52.9 µM] (inactive).

How did the Potency turn out when `CCOCCOCCOCCO` was run?
The Potency was “inactive”.

Which “activity, negative = inhibition” value does the source give for `CCCCOC(=O)C(C)Oc1ccc(Oc2ccc(C(F)(F)F)cn2)cc1` (stereo not given) here?
Its value is -2.51% (inactive).

Which “activity, negative = inhibition” value does the source give for `CC(=O)/C(C)=C/C1C(C)=CCCC1(C)C` (stereo not given) here?
The value was -0.279% (inactive).

With `O=C(NO)C1(NS(=O)(=O)c2ccc(Oc3ccc(F)cc3)cc2)CCOCC1` as the compound, how does the “activity, negative = inhibition” value read?
Its value is 0.467% (inactive).

`O=c1cc(-c2ccc(O)cc2)oc2cc(O)cc(O)c12` was tested. Which Potency did it give?
Its Potency is “inactive”.

With `Cc1ccc(S(=O)(=O)NC(=O)NC2CCCCC2)cc1` as the compound, how does the “activity, negative = inhibition” value read?
The value was 1.79% [at 52.9 µM] (inactive).

Which “activity, negative = inhibition” value does the source give for `Cc1c(C)c2c(c(C)c1OC(=O)c1cccnc1)CC[C@@](C)(CCC[C@H](C)CCC[C@H](C)CCCC(C)C)O2` here?
Its value is 0.0153% [at 52.9 µM] (inactive).

Which “activity, negative = inhibition” value does the source give for `CCCCCCCCCCCCCCBr` here?
Its value is -1.21% (inactive).

For `COc1cc(NCc2ccc3nc(N)nc(N)c3c2C)cc(OC)c1OC`, which Potency is on record?
The Potency was 8.71 µM (active).

With `C=CCCCCCCCCO` as the compound, how does the “activity, negative = inhibition” value read?
Its value is 3.6% (inactive).

Which Potency does the source give for `O=c1[nH]nnc2ccccc12` here?
Its Potency is “inactive”.

How did the “activity, negative = inhibition” value turn out when `Cc1cccc(Nc2ccncc2S(=O)(=O)NC(=O)NC(C)C)c1` was run?
The value was -0.757% [at 52.9 µM] (inactive).

`Cc1ccc(/C(=C\CN2CCCC2)c2ccccn2)cc1` was tested. Which “activity, negative = inhibition” value did it give?
The value was -0.841% [at 52.9 µM] (inactive).

Which activity, negative = inhibition does the source give for `O=C(O)CNCC(=O)O` here?
Its activity, negative = inhibition is 1.88% [at 10.5 µM] (inactive).

For `CN(C)C(=O)C(CCN1CCC(O)(c2ccc(Cl)cc2)CC1)(c1ccccc1)c1ccccc1`, which “activity, negative = inhibition” value is on record?
The value was 0.841% [at 52.9 µM] (inactive).

For `CCC(C)OC(=O)N1CCCCC1CCO` (stereo not given), which “activity, negative = inhibition” value is on record?
Its value is -4.37% (inactive).

`CCOC(=O)c1c(N)sc2c1CCN(Cc1ccccc1)C2` was tested. Which Potency did it give?
Its Potency is 12.3 µM (active).

`NC(=O)c1nc(-c2cccc(-c3cc(F)ccc3OCC(F)(F)C(F)(F)F)c2)n[nH]1` was tested. Which “activity, negative = inhibition” value did it give?
The value was 2.52% (inactive).

For `CC[C@]1(O)C[C@@H]2CN(CCc3c([nH]c4ccccc34)[C@@](C(=O)OC)(c3cc4c(cc3OC)N(C)[C@H]3[C@@](O)(C(=O)OC)[C@H](OC(C)=O)[C@]5(CC)C=CCN6CC[C@]43[C@@H]65)C2)C1`, which Potency is on record?
The Potency was “inactive”.

How did the “activity, negative = inhibition” value turn out when `Cc1onc(-c2ccccc2Cl)c1C(=O)N[C@@H]1C(=O)N2[C@@H]1SC(C)(C)[C@@H]2C(=O)O` was run?
The value was 1.09% [at 52.9 µM] (inactive).

`C[N+]1(C)CCC(OC(=O)C(O)(c2ccccc2)C2CCCC2)C1` (stereo not given) was tested. Which “activity, negative = inhibition” value did it give?
The value was -0.168% [at 52.9 µM] (inactive).

`O=S(=O)(c1cccc2cnccc12)N1CCCNCC1` was tested. Which “activity, negative = inhibition” value did it give?
Its value is -1.42% [at 52.9 µM] (inactive).

`CCCCCCCCCCCCCCCCCC(=O)OCC(O)CO` (stereo not given) was tested. Which Potency did it give?
The Potency was “inactive”.

For `CCNc1cc(O)ccc1C`, which “activity, negative = inhibition” value is on record?
Its value is 3.38% (inactive).

How did the activity, negative = inhibition turn out when `N[C@@H](Cc1ccc(O)cc1)C(=O)O` was run?
Its activity, negative = inhibition is -0.421% [at 10.5 µM] (inactive).

With `CC(=O)OC/C=C(/C)CCC=C(C)C` as the compound, how does the “activity, negative = inhibition” value read?
The value was 7.75% (inactive).

How did the Potency turn out when `O=c1n(CC2CO2)c(=O)n(CC2CO2)c(=O)n1CC1CO1` (stereo not given) was run?
Its Potency is “inactive”.

For `c1cc(N(CC2CO2)CC2CO2)ccc1Cc1ccc(N(CC2CO2)CC2CO2)cc1` (stereo not given), which “activity, negative = inhibition” value is on record?
Its value is -2.94% (inactive).
